Experimental data from PubChem BioAssay (EPA / NIEHS).
Records with an inconclusive call do not appear. Activity calls are given as the source filed them. The calls were made as follows, unless noted: active = hit-call score of the fitted dose curve at least 0.9, where 1 is the maximum; inactive = score below 0.9.

Experiments:
[1] = target: human Retinoic Acid Receptor gamma (RARg), RARG (gene 5916) (UniProt P13631); experiment: ATG_RARg_TRANS: Attagene TRANS-FACTORIAL HepG2 Assay for human Retinoic Acid Receptor gamma (RARg) (AID 2283009; active = hit-call score of the fitted dose curve at least 0.9, where 1 is the maximum)
Sequence of human Retinoic Acid Receptor gamma (RARg), RARG (gene 5916) (P13631 whole entry, looked up, the tested form may be a part): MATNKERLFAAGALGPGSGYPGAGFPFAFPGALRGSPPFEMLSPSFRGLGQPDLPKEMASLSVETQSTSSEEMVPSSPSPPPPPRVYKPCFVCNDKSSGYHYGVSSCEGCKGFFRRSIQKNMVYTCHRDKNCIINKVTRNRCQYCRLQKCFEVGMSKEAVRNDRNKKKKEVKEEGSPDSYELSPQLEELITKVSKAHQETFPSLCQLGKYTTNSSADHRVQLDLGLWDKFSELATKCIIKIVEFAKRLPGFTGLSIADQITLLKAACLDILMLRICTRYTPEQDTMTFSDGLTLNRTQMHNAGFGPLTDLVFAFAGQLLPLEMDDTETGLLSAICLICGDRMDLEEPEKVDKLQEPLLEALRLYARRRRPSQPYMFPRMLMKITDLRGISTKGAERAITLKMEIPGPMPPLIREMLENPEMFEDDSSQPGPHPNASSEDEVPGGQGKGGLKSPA
In short: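 Readout: reporter transcript levels via RT-PCR, 6-FAM primer-extension labelling, HpaI digestion and capillary electrophoresis. Cells: HepG2 carrying transfected RARg-GAL4 chimera plus UAS reporter set. Dosing 24 h; DMSO negative control.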

[2] = target: Retinoic acid receptor RXR-alpha (Homo sapiens) (UniProt P19793); experiment: ATG_RXRa_TRANS: Attagene TRANS-FACTORIAL HepG2 Assay for human Retinoid X Receptor alpha (RXRa) (AID 2283012; active = hit-call score of the fitted dose curve at least 0.9, where 1 is the maximum)
Sequence of Retinoic acid receptor RXR-alpha (Homo sapiens) (P19793 whole entry, looked up, the tested form may be a part): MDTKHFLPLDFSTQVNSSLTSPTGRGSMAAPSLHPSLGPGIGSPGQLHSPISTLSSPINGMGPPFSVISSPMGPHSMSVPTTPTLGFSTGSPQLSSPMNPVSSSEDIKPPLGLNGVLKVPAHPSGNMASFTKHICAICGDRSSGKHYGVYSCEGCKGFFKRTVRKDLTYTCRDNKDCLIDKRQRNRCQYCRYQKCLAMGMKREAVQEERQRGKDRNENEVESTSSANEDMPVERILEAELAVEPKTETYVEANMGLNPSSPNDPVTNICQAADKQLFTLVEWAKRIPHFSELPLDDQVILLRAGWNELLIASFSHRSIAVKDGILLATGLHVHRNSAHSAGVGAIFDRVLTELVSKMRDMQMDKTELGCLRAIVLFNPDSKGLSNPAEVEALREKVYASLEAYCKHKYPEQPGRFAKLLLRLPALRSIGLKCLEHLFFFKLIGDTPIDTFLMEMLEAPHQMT
In short: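 Read-out: fluorescent reporter-transcript fragments quantified by capillary electrophoresis after RT-PCR. Transiently transfected HepG2 cells carrying GAL4-UAS reporters and NR-GAL4 chimeras were exposed to chemical for 24 h; activity scored as increase over DMSO.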

[3] = target: human Retinoid X Receptor beta (RXRb), RXRB (gene 6257) (UniProt P28702); experiment: ATG_RXRb_TRANS: Attagene TRANS-FACTORIAL HepG2 Assay for human Retinoid X Receptor beta (RXRb) (AID 2283013; active = hit-call score of the fitted dose curve at least 0.9, where 1 is the maximum)
Sequence of human Retinoid X Receptor beta (RXRb), RXRB (gene 6257) (P28702 whole entry, looked up, the tested form may be a part): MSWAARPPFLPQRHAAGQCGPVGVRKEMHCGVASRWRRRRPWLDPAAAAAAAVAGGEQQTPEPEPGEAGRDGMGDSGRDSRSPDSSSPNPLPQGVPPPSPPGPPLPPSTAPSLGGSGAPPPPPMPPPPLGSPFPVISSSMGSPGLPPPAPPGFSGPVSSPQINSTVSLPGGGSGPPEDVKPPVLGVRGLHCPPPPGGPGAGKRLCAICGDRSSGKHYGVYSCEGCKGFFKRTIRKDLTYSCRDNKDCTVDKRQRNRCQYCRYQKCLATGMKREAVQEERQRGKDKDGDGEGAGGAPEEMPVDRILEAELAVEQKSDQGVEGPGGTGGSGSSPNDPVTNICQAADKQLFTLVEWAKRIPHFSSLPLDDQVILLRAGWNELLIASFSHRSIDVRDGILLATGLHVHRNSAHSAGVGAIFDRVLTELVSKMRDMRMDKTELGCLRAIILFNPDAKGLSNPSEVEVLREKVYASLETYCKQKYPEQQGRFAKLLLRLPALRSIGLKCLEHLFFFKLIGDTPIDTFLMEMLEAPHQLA
In short: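 Read-out: reporter mRNA induction via RT-PCR plus capillary electrophoresis fluorescence, analysed as signal increase relative to DMSO. Cells were human HepG2, transiently transfected with GAL4-UAS reporter constructs and chimeric receptor-Gal4 fusions, dosed for 24 h.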

[4] = read-out: E-selectin (Homo sapiens) (UniProt P16581); experiment: BSK_3C_Eselectin: BioMAP Diversity Plus: 3C Assay for Eselectin Biomarker Activity (AID 2283015); conditions: primary human endothelial cells (HUVEC); actives raise or lower the signal
In short: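 Primary human umbilical vein endothelial cells (3C system) were dosed with chemical and cell-surface E-selectin measured by ELISA 24 h later. Bidirectional curve fitting used DMSO as negative control and baseline.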

[5] = read-out: Monocyte Chemoattractant Protein-1 (MCP1), CCL2 (gene 6347); experiment: BSK_3C_MCP1: BioMAP Diversity Plus: 3C Assay for Monocyte Chemoattractant Protein-1 (MCP1) Biomarker Activity (AID 2283017); conditions: primary human endothelial cells (HUVEC); actives raise or lower the signal
In short: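 Primary human umbilical vein endothelial cells (3C system) were exposed to test chemical for 24 h, after which MCP-1 was quantified by ELISA. Activity was fitted bidirectionally against DMSO as negative control and baseline.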

[6] = read-out: Monocyte Chemoattractant Protein-1 (MCP1), CCL2 (gene 6347); experiment: BSK_4H_MCP1: BioMAP Diversity Plus: 4H Assay for Monocyte Chemoattractant Protein-1 (MCP1) Biomarker Activity (AID 2283018); conditions: primary human endothelial cells (HUVEC); actives raise or lower the signal
In short: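 HUVEC primary cells, 24 h post-dose, MCP-1 by ELISA. Gain or loss of signal fitted bidirectionally vs DMSO baseline. Cytotoxicity: SRB stain (0.1% after 10% TCA fixation), read 560 nm, parallel cultures.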

[7] = read-out: Human Leukocyte Antigen - DR isotype (HLADR), HLA-DRA (gene 3122); experiment: BSK_3C_HLADR: BioMAP Diversity Plus: 3C Assay for Human Leukocyte Antigen - DR isotype (HLADR) Biomarker Activity (AID 2283019); conditions: primary human endothelial cells (HUVEC); actives raise or lower the signal
In short: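 Primary human umbilical vein endothelial cells (3C system) were dosed with compound and cell-surface HLA-DR was quantified by ELISA at 24 h. Activity was fitted bidirectionally against DMSO as negative control and baseline.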

[8] = read-out: Interleukin-8 (IL8), CXCL8 (gene 3576); experiment: BSK_3C_IL8: BioMAP Diversity Plus: 3C Assay for Interleukin-8 (IL8) Biomarker Activity (AID 2283020); conditions: primary human endothelial cells (HUVEC); actives raise or lower the signal
In short: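 HUVEC, 3C stimulation; 24 h compound exposure; IL-8 read by ELISA; gain or loss of signal fitted relative to DMSO control.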

[9] = read-out: Monokine induced gamma interferon (MIG), CXCL9 (gene 4283); experiment: BSK_3C_MIG: BioMAP Diversity Plus: 3C Assay for Monokine induced gamma interferon (MIG) Biomarker Activity (AID 2283021); conditions: primary human endothelial cells (HUVEC); actives raise or lower the signal;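 as to AC50: MIG protein level measured by immunoassay in the treated endothelial cultures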
In short: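 HUVEC, 3C system; 24 h chemical exposure; MIG by ELISA; bidirectional fit vs DMSO baseline.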

[10] = target: human Vitamin D Receptor (VDR), VDR (gene 7421) (UniProt P11473); experiment: ATG_VDR_TRANS: Attagene TRANS-FACTORIAL HepG2 Assay for human Vitamin D Receptor (VDR) (AID 2283022; active = hit-call score of the fitted dose curve at least 0.9, where 1 is the maximum)
Sequence of human Vitamin D Receptor (VDR), VDR (gene 7421) (P11473 whole entry, looked up, the tested form may be a part): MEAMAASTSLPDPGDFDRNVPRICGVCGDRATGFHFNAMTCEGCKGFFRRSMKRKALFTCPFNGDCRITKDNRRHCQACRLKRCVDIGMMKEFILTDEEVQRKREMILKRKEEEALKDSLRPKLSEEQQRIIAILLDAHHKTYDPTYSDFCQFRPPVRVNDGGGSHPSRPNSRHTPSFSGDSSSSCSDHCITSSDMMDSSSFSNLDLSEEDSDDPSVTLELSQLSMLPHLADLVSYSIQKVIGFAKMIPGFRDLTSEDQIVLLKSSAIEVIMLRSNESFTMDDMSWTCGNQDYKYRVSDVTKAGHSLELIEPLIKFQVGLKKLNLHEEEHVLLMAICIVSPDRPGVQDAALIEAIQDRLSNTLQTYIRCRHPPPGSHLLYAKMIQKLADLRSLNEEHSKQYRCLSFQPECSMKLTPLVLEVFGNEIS
In short: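 HepG2 cells were transiently transfected with multiple GAL4-UAS reporter units, so signal reflects exogenous chimeric receptor-Gal4 activity. After 24 h compound exposure, reporter mRNA was measured by RT-PCR, fluorescent labelling and capillary electrophoresis, fitted for gain of signal versus DMSO.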

[11] = BSK_3C_SRB: Viability Assessment in the BioMAP Diversity Plus: 3C Assay (AID 2283023); conditions: primary human endothelial cells (HUVEC);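 also: fitted both ways against DMSO so a hit may be signal rise or drop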
In short: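 Primary human umbilical vein endothelial cells in the 3C system were read 24 h after compound dosing. Total protein was stained with 0.1% sulforhodamine B after 10% TCA fixation and read at 560 nm, with bidirectional fitting against DMSO as baseline.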

[12] = read-out: Matrix Metallopeptidase 1 (MMP1), MMP1 (gene 4312); experiment: BSK_BE3C_MMP1: BioMAP Diversity Plus: BE3C Assay for Matrix Metallopeptidase 1 (MMP1) Biomarker Activity (AID 2283024); conditions: primary human bronchial epithelial cells; actives raise or lower the signal
In short: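 ELISA read-out of MMP1 in human lung bronchial epithelial primary cultures, 24 h post-dose; bidirectional curve fit vs DMSO baseline, gain or loss of signal scored.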

[13] = BSK_3C_Vis: BioMAP Diversity Plus: 3C Assay for Morphology Visualization (AID 2283025); conditions: primary human endothelial cells (HUVEC);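 also: fitted both ways so gain or loss versus DMSO counts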;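 as to AC50: light microscopy image of cell morphology used as background control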
In short: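 HUVEC, 3C system; light microscopy of morphology at 24 h post-dose. Bidirectional fit vs DMSO baseline. Secondary readout, background-control function.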

[14] = read-out: Pselectin, SELP (gene 6403); experiment: BSK_4H_Pselectin: BioMAP Diversity Plus: 4H Assay for Pselectin Biomarker Activity (AID 2283026); conditions: primary human endothelial cells (HUVEC); actives raise or lower the signal
In short: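 HUVEC, 24 h chemical exposure; P-selectin read by ELISA. Bidirectional curve fit vs DMSO baseline; gain or loss of signal scored.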

[15] = BSK_4H_SRB: Viability Assessment in the BioMAP Diversity Plus: 4H Assay (AID 2283027); conditions: primary human endothelial cells (HUVEC);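 also: cells exposed to compound for 24 h before staining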;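 as to AC50: curves fitted both ways versus DMSO so AC50 may be loss or gain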
In short: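 Cytotoxicity readout: sulforhodamine B (0.1%) staining of total protein after 10% TCA fixation, measured at 560 nm in human umbilical vein endothelium at 24 h. DMSO set the baseline; fitting was bidirectional.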

[16] = BSK_BE3C_SRB: Viability Assessment in the BioMAP Diversity Plus: BE3C Assay (AID 2283028); conditions: primary human bronchial epithelial cells;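 as to AC50: fitted both ways so AC50 may mark signal gain or loss versus DMSO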
In short: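 Human primary bronchial epithelial cells were exposed to test chemicals for 24 h. Total protein in parallel cultures was then measured by staining with 0.1% sulforhodamine B after 10% TCA fixation, with absorbance read at 560 nm. Activity was fitted bidirectionally against DMSO.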

[17] = read-out: Thrombomodulin, THBD (gene 7056); experiment: BSK_3C_Thrombomodulin: BioMAP Diversity Plus: 3C Assay for Thrombomodulin Biomarker Activity (AID 2283029); conditions: primary human endothelial cells (HUVEC); actives raise or lower the signal
In short: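 HUVEC, 3C conditions; compound 24 h; thrombomodulin by ELISA; bidirectional curve fit vs DMSO baseline; parallel SRB total-protein staining for cytotoxicity.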

[18] = target: human Thyroid Receptor alpha (THRa1), THRA (gene 7067) (UniProt P10827); experiment: ATG_THRa1_TRANS: Attagene TRANS-FACTORIAL HepG2 Assay for human Thyroid Receptor alpha (THRa1) (AID 2283014; active = hit-call score of the fitted dose curve at least 0.9, where 1 is the maximum)
Sequence of human Thyroid Receptor alpha (THRa1), THRA (gene 7067) (P10827 whole entry, looked up, the tested form may be a part): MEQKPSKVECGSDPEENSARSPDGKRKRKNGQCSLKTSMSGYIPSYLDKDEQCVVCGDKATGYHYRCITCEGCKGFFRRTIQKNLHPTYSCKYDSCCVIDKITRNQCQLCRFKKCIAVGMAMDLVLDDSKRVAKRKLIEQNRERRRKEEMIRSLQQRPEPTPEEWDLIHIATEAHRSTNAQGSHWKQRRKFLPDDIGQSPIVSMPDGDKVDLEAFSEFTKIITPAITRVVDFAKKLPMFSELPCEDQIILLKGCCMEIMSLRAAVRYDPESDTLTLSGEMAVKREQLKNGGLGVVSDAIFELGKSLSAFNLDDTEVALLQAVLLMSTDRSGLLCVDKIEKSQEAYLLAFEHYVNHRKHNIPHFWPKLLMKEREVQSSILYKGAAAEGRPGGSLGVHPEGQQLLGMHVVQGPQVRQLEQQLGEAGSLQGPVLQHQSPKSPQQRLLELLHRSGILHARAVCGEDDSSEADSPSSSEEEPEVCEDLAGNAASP
In short: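 HepG2 cells transiently transfected with multiplexed GAL4-UAS reporter units for exogenous chimeric THRa1-Gal4; reporter mRNA measured 24 h after dosing by RT-PCR, 6-FAM labelling, HpaI digestion and capillary electrophoresis. Gain-of-signal fitted versus DMSO baseline.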

[19] = read-out: Interleukin-1 alpha (IL1a), IL1A (gene 3552); experiment: BSK_BE3C_IL1a: BioMAP Diversity Plus: BE3C Assay for Interleukin-1 alpha (IL1a) Biomarker Activity (AID 2283016); conditions: primary human bronchial epithelial cells; actives raise or lower the signal
In short: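 ELISA read-out of IL-1a from human lung bronchial epithelial primary cells, 24 h post-dose. Gain or loss of signal fitted relative to DMSO negative control.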

Measured: AC50

Sequence of E-selectin (Homo sapiens) (P16581 whole entry, looked up): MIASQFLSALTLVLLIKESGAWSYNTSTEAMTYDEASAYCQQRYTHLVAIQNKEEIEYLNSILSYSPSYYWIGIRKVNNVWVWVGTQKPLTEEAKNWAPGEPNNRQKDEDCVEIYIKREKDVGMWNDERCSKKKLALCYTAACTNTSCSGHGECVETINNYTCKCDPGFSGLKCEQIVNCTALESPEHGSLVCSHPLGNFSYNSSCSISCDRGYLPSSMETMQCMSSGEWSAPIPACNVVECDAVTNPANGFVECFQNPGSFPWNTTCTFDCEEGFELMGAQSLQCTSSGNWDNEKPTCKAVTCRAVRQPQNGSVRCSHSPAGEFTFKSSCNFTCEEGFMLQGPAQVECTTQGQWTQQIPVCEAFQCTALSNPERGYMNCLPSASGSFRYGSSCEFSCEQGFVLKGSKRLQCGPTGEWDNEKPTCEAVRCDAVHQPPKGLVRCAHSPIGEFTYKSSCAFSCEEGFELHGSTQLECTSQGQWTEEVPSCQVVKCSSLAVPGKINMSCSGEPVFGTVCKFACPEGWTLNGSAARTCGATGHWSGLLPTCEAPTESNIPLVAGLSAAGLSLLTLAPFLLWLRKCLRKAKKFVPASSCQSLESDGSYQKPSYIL

CCCCSP(=O)(SCCCC)SCCCC
active: [4] 28.1 µM | [5] 26 µM | [6] 16.7 µM | [7] 27.7 µM | [8] 31.9 µM | [11] 27.9 µM | [13] 13.7 µM | [15] 20 µM | [16] 14.7 µM | [17] 5.35 µM
inactive: [1] | [2] | [3] | [9] | [10] | [12] | [14]

Cc1cc(C2CC2)nc(Nc2ccccc2)n1
inactive: [1] | [2] | [19] | [9] | [10] | [12] | [14] | [15] | [16]
active: [3] 75.3 µM | [18] 64 µM | [5] 32.1 µM | [6] 17.8 µM | [7] 15.2 µM | [11] 24.8 µM | [13] 37.5 µM | [17] 33.7 µM

N#CSCSC#N
inactive: [1] | [2] | [18] | [19] | [12] | [16]
active: [5] 8.34 µM | [6] 7.62 µM | [9] 10.8 µM | [11] 4.78 µM | [13] 5.45 µM | [14] 5.1 µM | [15] 10.2 µM | [17] 13.5 µM

C[N+]1(C)CCCCC1
inactive: [1] | [2] | [3] | [18] | [4] | [5] | [6] | [7] | [8] | [9] | [11] | [12] | [13] | [14] | [15] | [16] | [17]

CCOC(=O)COc1cc(-c2nn(C)c(OC(F)F)c2Cl)c(F)cc1Cl
inactive: [1] | [2] | [3] | [18] | [4] | [5] | [7] | [9] | [10] | [11] | [12] | [13] | [15] | [16] | [17]
active: [6] 10.1 µM | [14] 6.73 µM

O=C(O)c1cc(Oc2ccc(C(F)(F)F)cc2Cl)ccc1[N+](=O)[O-]
active: [13] 9.8 µM
inactive: [1] | [2] | [3] | [18] | [19] | [5] | [6] | [7] | [9] | [11] | [12] | [14] | [15] | [16] | [17]

CCCSP(=O)(OCC)Oc1ccc(Br)cc1Cl (stereo not given)
inactive: [1] | [4] | [5] | [7] | [9] | [10] | [12] | [13] | [17]
active: [6] 28.9 µM | [11] 22.6 µM | [14] 32.3 µM | [15] 22.8 µM | [16] 15.4 µM

CCOP(=S)(Oc1cnc(C(C)(C)C)nc1)OC(C)C (stereo not given)
inactive: [1] | [2] | [3] | [18] | [10] | [12] | [16] | [17]
active: [5] 38 µM | [6] 33.4 µM | [7] 31.3 µM | [9] 34.2 µM | [11] 35.5 µM | [13] 39.8 µM | [14] 32 µM | [15] 34.1 µM

CCCOCC(=Nc1ccc(Cl)cc1C(F)(F)F)n1ccnc1
inactive: [1] | [2] | [3]
active: [4] 30.2 µM | [19] 33.5 µM | [5] 30.2 µM | [6] 24.9 µM | [7] 26.8 µM | [8] 33.7 µM | [9] 35.1 µM | [11] 31 µM | [12] 34 µM | [13] 20 µM | [14] 29.8 µM | [15] 29 µM | [16] 20 µM | [17] 35 µM

CCCCN(CC)c1c([N+](=O)[O-])cc(C(F)(F)F)cc1[N+](=O)[O-]
active: [7] 20 µM | [11] 16.4 µM | [13] 39 µM
inactive: [1] | [2] | [19] | [5] | [6] | [8] | [9] | [10] | [12] | [14] | [15] | [16] | [17]

CCOP(=S)(OCC)OC(Cl)C(Cl)(Cl)Cl (stereo not given)
active: [4] 14.7 µM | [7] 12.2 µM | [11] 14.9 µM | [13] 39.8 µM | [14] 29.4 µM | [15] 12.4 µM
inactive: [1] | [2] | [3] | [18] | [19] | [5] | [6] | [9] | [12] | [16] | [17]

C=C(C)[C@H]1Cc2c(ccc3c2O[C@@H]2COc4cc(OC)c(OC)cc4[C@@H]2C3=O)O1
inactive: [1] | [3] | [19] | [9] | [12] | [16] | [17]
active: [18] 0.24 µM | [4] 20 µM | [5] 34.8 µM | [6] 29.3 µM | [7] 3.82 µM | [8] 20 µM | [11] 12.9 µM | [13] 0.468 µM | [14] 10.3 µM | [15] 3.9 µM
